For 7 sequences, PBM binding z-score results are on record in the supplement of paper PMC6555819.

Assay in all cases: PBM binding z-score (relative to random genomic background probes); higher = stronger binding; sequences stand for … in GC…GCGATTGACAGCGTAGAATGAAGG
The test system of test [1] is FXR:RXRa (NR concentration 270 nM, RXRa partner concentration 90 nM). In outline: (§1)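 Each nuclear receptor dimer, without ligand, was incubated for 1 h on custom Agilent 4×180K protein-binding microarrays. Binding was detected with antibodies against each partner (one per run), and scanned fluorescence was regression-normalized. The binding z-scores are referenced to random human genomic background probes.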

Test [2] deals with LXRa:RXRa (NR concentration 270 nM, RXRa partner concentration 90 nM). The procedure, abridged:
as §1

Test [3] deals with LXRa homodimer (NR concentration 270 nM). In outline:
as §1

Test [4] has as its system LXRb:RXRa (NR concentration 270 nM, RXRa partner concentration 90 nM). In outline:
as §1

The test system of test [5] is LXRb homodimer (NR concentration 270 nM). The procedure, abridged:
as §1

The test system of test [6] is PPARa:RXRa (NR concentration 270 nM, RXRa partner concentration 90 nM). In outline:
as §1

The test system of test [7] is PPARg:RXRa (NR concentration 180 nM, RXRa partner concentration 90 nM). In outline: as §1
Test [8] deals with PPARg:RXRa 270nM:90nM, anti-RXR (NR concentration 270 nM, RXRa partner concentration 90 nM). In outline:
as §1

Test [9] deals with PPARg:RXRa 30nM:10nM, anti-RXR (NR concentration 30 nM, RXRa partner concentration 10 nM). The procedure, abridged: as §1
For test [10], the system named is PPARg:RXRa 90nM:30nM, anti-RXR (NR concentration 90 nM, RXRa partner concentration 30 nM). In outline: as §1
Test [11] deals with PPARg:RXRa DBDmut IVT, anti-RXR (DBD mutation: RXRa K156A/R161A, NR concentration 270 nM, RXRa partner concentration 90 nM). In outline: as §1
In test [12] the test system is PPARg:RXRa IVT, anti-PPARg (NR concentration 270 nM, RXRa partner concentration 90 nM). In outline: as §1
The test system of test [13] is PPARg DBDmut:RXRa IVT, anti-PPARg (DBD mutation: PPARg1 K132A/R137A, NR concentration 270 nM, RXRa partner concentration 90 nM). The procedure, abridged:
as §1

For test [14], the system named is PPARg DBDmut IVT, anti-PPARg (DBD mutation: PPARg1 K132A/R137A, NR concentration 270 nM). The procedure, abridged:
as §1

Test [15] concerns PPARg homodimer (NR concentration 180 nM). In outline:
as §1

Test [16] has as its system PXR:RXRa (NR concentration 270 nM, RXRa partner concentration 90 nM). The procedure, abridged: as §1
Test [17] deals with PXR homodimer (NR concentration 270 nM). The procedure, abridged:
as §1

In test [18] the test system is RARa:RXR (NR concentration 270 nM, RXRa partner concentration 90 nM). The procedure, abridged:
as §1

In test [19] the test system is RARa homodimer (NR concentration 270 nM). The procedure, abridged: as §1
In test [20] the test system is RARb:RXRa (NR concentration 270 nM, RXRa partner concentration 90 nM). The procedure, abridged: as §1

With AGAATGAGGTTACCATAGATCAGGGAAACGCTTG, the PBM binding z-score was 1.71 in [1]; 6.81 in test [2]; -0.421 in test [3]; 3.61 in [4]; -0.0924 in test [5]; 3.14 in test [6]. The PBM binding z-score was 2.41 in test [7]; 2.09 in [8]; 0.706 in test [9]; 1.29 in test [10]; 3.38 in [11]; 3.18 in [12]. Also, the PBM binding z-score in [13] was 0.359; in [14], 0.63; in [15] it was 0.136; in test [16] it was 0.897; in test [17] it was 0.179; in test [18] it was 1.54. The PBM binding z-score in test [19] came out at 0.172; in [20], 1.79.

Regarding TAGTCTAGGTCATTCAGGGGCCAGTATAGAAAGC, the PBM binding z-score stood at 4.17 in test [1]; 4.28 in [2]; 2.05 in [3]; 3.15 in [4]; 3.06 in test [5]; 4.05 in [6]. The PBM binding z-score amounted to 4.7 in [7]; 4.38 in test [8]; 2.33 in test [9]; 3.77 in test [10]; 5.32 in [11]; 5.97 in test [12]. The PBM binding z-score in test [13] came out at 1.69; in [14], 1.74; in test [15], 2.29; in test [16], 2.53; in test [17] it was 0.48; in test [18], 3.32. Also, the PBM binding z-score in test [19] amounted to 0.639; in test [20], 3.73.

As to GCAGACAGGTGAAACGCAGGTAAATCAGGGTGGC, the PBM binding z-score in test [1] is -0.326; in test [2], -0.128; in test [3], -0.519; in test [4] it was -0.258; in test [5], -0.862; in [6] it was 0.983. In addition, the PBM binding z-score is 0.513 in test [7]; -0.213 in test [8]; -0.632 in [9]; -0.346 in test [10]; 0.287 in [11]; 0.429 in [12]. The PBM binding z-score in test [13] was -0.773; in [14] it was -1.02; in [15], -0.379; in test [16], -0.152; in test [17] it was -0.443; in test [18] it was 0.514. The figures for the PBM binding z-score in test [19] and in test [20] were -0.404 and 0.472, respectively.

On to ACTCGCAGGCCAAGGGTCACTCAAGATTAGTCCG, for which the PBM binding z-score in test [1] is 2.83; in [2] it was 3.23; in test [3], 0.261; in [4], 2.88; in test [5] it was -0.377; in [6], 4.4. For the same sequence, the PBM binding z-score worked out at 5.6 in test [7]; 6.01 in test [8]; 4.12 in [9]; 5.92 in test [10]; 0.79 in test [11]; 2.88 in test [12]. The PBM binding z-score in test [13] was -0.175; in test [14] it was 0.18; in test [15] it was 2.03; in test [16], 3.45; in test [17], -0.231; in [18], 4.23. Besides, the PBM binding z-score in [19] was found to be 0.673; in [20], 3.6.

Consider CCTAGTTGGTCAGGAGGTCGCACACCGGATATGA, for which the PBM binding z-score in test [1] is 1.17; in [2], 0.794; in test [3] it was 0.375; in [4], 0.833; in test [5], 0.0283; in test [6], 1.59. Besides, the PBM binding z-score came to 1.06 in [7]; 1.73 in [8]; 0.24 in test [9]; 1.19 in test [10]; 0.576 in [11]; 1.51 in [12]. Besides, the PBM binding z-score is -0.0553 in [13]; -0.0724 in [14]; 1.86 in test [15]; 1.24 in [16]; 0.681 in test [17]; 1.59 in test [18]. For the same sequence, the PBM binding z-score worked out at 1.17 in test [19] and 1.98 in [20].

On to TTACCAAGGTGAAAGGTCGTTAATGCACGCCTTG, for which the PBM binding z-score in test [1] was 3.24; in [2], 2.77; in [3], 0.376; in test [4] it was 2.71; in test [5], -0.461; in test [6], 5.24. Further, the PBM binding z-score was determined as 8.59 in test [7]; 7.35 in [8]; 6.74 in [9]; 7.85 in test [10]; 2.25 in [11]; 4.95 in [12]. Moreover, the PBM binding z-score is -0.238 in [13]; 0.567 in test [14]; 1.27 in [15]; 3.35 in [16]; 0.236 in test [17]; 4.98 in test [18]. The PBM binding z-score is 0.00553 in test [19] and 2.78 in test [20].

For TCTATTTGGTCAAAGGTCACACACTCGAAATGCG, the PBM binding z-score in test [1] was 6.32; in [2], 5.68; in [3], 4.22; in [4], 5.83; in test [5], 3.24; in test [6], 6.7. Also, the PBM binding z-score was 10.6 in [7]; 9.27 in test [8]; 9.35 in [9]; 10.1 in test [10]; 3.39 in test [11]; 6.25 in test [12]. Besides, the PBM binding z-score in test [13] came to 3.22; in [14], 2.73; in test [15] it was 5.3; in [16] it was 5.91; in [17], 1.76; in test [18] it was 7.03. Further, the results for the PBM binding z-score in [19] and in [20] were 3.85 and 5.42, respectively.
